# Results published in PubChem BioAssay (NCI).
# The panel holds about 83,000 compounds, 20% with a hit somewhere; the sample as a whole holds those more often.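 Treatment: one concentration, 48 hours, 96-well format. Scoring: percent growth, with anything below 10 considered active.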 Active and inactive are the calls of the source.
# Test system: SK-OV-3 ovarian
# Experiment: NCI-60 one-dose screen, 48 h (100 = growth as untreated, 0 = no growth, -100 = all killed)
# Conditions: 10 µM unless noted
row,Structure (SMILES),growth
1,COc1ccc(/C=C2\Oc3cc(OCCCN4CCCCC4)ccc3C2=O)cc1OC,113% (inactive)
2,Cc1nc(N)nc(N[C@@H](C)c2nc3cccc(NCc4ccc(C(=O)NO)cc4)c3c(=O)n2-c2ccccc2)n1,86.7% (inactive)
3,Cc1ccc(/C=N/NC(=O)CSc2nc3ccccc3c(=O)n2Cc2ccc(S(N)(=O)=O)cc2)cc1,103% (inactive)
4,COc1cc(/C(C)=C(\c2ccc(Cl)cc2)c2ccc(OCCN3CCCC3)cc2)ccc1F,108% (inactive)
5,COc1cc2nc(-c3ccc(Cl)cc3)cc(OCCCN3CCOCC3)c2cc1OC,68.4% (inactive)
6,COc1ccc(NC(N)=NCCCOc2ccc(F)cc2)cc1,79.1% (inactive)
7,COC(=O)CNC(=O)[C@]12CCC(C)(C)C[C@H]1C1=CC[C@@H]3[C@@]4(C)Cc5c([nH]c6ccccc56)C(C)(C)[C@@H]4CC[C@@]3(C)[C@]1(C)CC2,82.6% (inactive)
8,C[C@H]1[C@H](C)CC[C@]2(C(=O)Nc3ccc4ncccc4c3)CC[C@]3(C)C(=CC[C@@H]4[C@@]5(C)CCCNC(C)(C)[C@@H]5CC[C@]43C)[C@H]12,103% (inactive)
9,COc1cc(NC(C)CCCNC(=O)CCC(=O)NCCCNCCCCCCCCCCNCCCNC(=O)CCC(=O)NCCCC(C)Nc2cc(OC)cc3cccnc23)c2ncccc2c1 (stereo not drawn),116% [8 µM] (inactive)
10,CCCCCN1C=C/C(=C\C(=O)n2ccc3ccccc32)c2ccccc21,78.5% (inactive)
11,Cc1cc2nc3c4ccc(Br)cc4n(CCN(C)C)c3nc2cc1C,33.8% (inactive)
12,CC1(C)CC(=O)C2=C(C1)N(c1ccc(F)cc1F)C(N)=C(C#N)C2c1cc(Br)ccc1F (stereo not drawn),131% (inactive)
13,C[C@H]1[C@H](C)CC[C@]2(C(=O)NCC#CCN3CCN(C)CC3)CC[C@]3(C)C(=CC[C@@H]4[C@@]5(C)Cc6c([nH]c7ccccc67)C(C)(C)[C@@H]5CC[C@]43C)[C@H]12,86.9% (inactive)
14,COc1cc2nc(-c3ccc(C(F)(F)F)cc3)cc(OCCCN3CCOCC3)c2cc1OC,70.3% (inactive)
15,O=C1c2c(c3c4cccc(F)c4[nH]c3c3ccc4ccccc4c23)C(=O)N1O,75.5% (inactive)
16,O=C1OC(Cc2ccccc2)C1c1ccccc1 (stereo not drawn),121% (inactive)
17,COc1cccc(/C=N/NC(=O)c2cnn3c2NC(c2ccccc2)C3)c1Oc1ccccc1 (stereo not drawn),90.8% (inactive)
18,COc1ccc(NC(=O)c2cc(NCc3cc(O)ccc3O)ccc2O)cc1,86% (inactive)
19,COc1cc2nc(-c3ccc(Cl)cc3)cc(OCCCN3CCCC3)c2cc1OC,75.5% (inactive)
20,COc1ccc(C/C(=C(\C)c2ccc(OCCN3CCCC3)cc2)c2ccc(OCCN3CCCC3)cc2)cc1,90.8% (inactive)
21,COc1cc(NC(C)CCCNC(=O)CCC(=O)NCCCNCCCCCCCCNCCCNC(=O)CCC(=O)NCCCC(C)Nc2cc(OC)cc3cccnc23)c2ncccc2c1 (stereo not drawn),97.9% (inactive)
22,COc1ccc(Cc2cnc(NC(=O)c3ccc4c(c3)OCCO4)s2)cc1,33.4% (inactive)
23,CC(=O)N1c2ccccc2NC2=C(C(=O)NC2(C)C)C1c1ccco1 (stereo not drawn),95.6% (inactive)
24,O=S(=O)(NCCNc1nccc(-c2c(-c3cccc(F)c3)nc3sccn23)n1)c1ccc(Cl)cc1,94.9% (inactive)
25,CC(Sc1nc2sc3c(c2c(=O)n1-c1ccc(Cl)cc1)CCCC3)C(=O)Nc1nc(-c2ccc(Br)cc2)cs1 (stereo not drawn),96.6% (inactive)
26,C[C@@H](Nc1ncnc2ccc(-c3cnc(N)nc3)cc12)c1ccc(F)cc1,103% (inactive)
27,CC1(C)CC[C@]23CC[C@]4(C)[C@H](CC[C@@H]5[C@@]6(C)CCCNC(C)(C)[C@@H]6CC[C@]54C)[C@H]2[C@H]1OC3,75.8% (inactive)
28,COc1ccc(C(=O)c2nc3ccccc3n2CC(=O)c2ccc(Cl)cc2)cc1,107% (inactive)
